Common to all, as to assay: yeast three-hybrid, YBZ-1, SC-Leu-His + 0.5 mM 3-AT, 4 days
Conditions in all cases: tags: N-Gal4 AD-HA kept; label: inside an RPR1-promoter hybrid RNA with tandem MS2 sites; ssRNA

In one assay the target is PUM1 PUF domain R7-GVV (Homo sapiens, UniProt Q14671 828-1176, S1079G;N1080V;E1083V). In short, it runs like this:
(§1)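 The interaction score is the log change in variant frequency from input to selection. Scores were computed in log2 with a pseudocount of 1 for absent variants, using Illumina sequencing of PCR-amplified repeat regions. The input came from four days on SC-Leu and the selection from four days on SC-Leu-His + 0.5 mM 3-AT. The cells were strain YBZ-1 (LexA–MS2 coat fusion, HIS3 reporter) co-expressing Pumilio-1 PUF domain libraries and matching RNA elements from a centromeric plasmid.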

A further assay addresses PUM1 PUF domain R5-PRR (Homo sapiens, UniProt Q14671 828-1176, C1007P;Q1011R). The gist of the method: as §1
The target of a further assay is T1, PUM1 PUF domain R6-RVT (Homo sapiens, UniProt Q14671 828-1176, N1043R;Y1044V;Q1047T).
T1 sequence: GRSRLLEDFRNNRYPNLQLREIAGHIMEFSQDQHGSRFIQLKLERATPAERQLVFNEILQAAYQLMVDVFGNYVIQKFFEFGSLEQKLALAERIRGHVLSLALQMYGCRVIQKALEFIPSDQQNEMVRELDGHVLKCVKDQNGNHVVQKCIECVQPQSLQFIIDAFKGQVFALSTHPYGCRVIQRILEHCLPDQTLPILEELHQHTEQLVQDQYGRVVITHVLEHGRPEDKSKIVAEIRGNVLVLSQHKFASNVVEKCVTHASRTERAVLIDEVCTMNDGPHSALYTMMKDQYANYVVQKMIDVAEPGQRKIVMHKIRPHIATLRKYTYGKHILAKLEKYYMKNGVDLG
The gist of the method: as §1

The target in another assay is PUM1 PUF domain R1-KMV (Homo sapiens, UniProt Q14671 828-1176, S863K;R864M;Q867V). In short, it runs like this:
as §1

Another assay addresses PUM1 PUF domain R8-KHA (Homo sapiens, UniProt Q14671 828-1176, N1122K;Y1123H;Q1126A). In short, it runs like this:
as §1

In the next assay the target is PUM1 PUF domain R8-HFA (Homo sapiens, UniProt Q14671 828-1176, N1122H;Y1123F;Q1126A). In short, it runs like this: as §1
Another assay has as its target T2, PUM1 PUF domain R6-EWV (Homo sapiens, UniProt Q14671 828-1176, N1043E;Y1044W;Q1047V).
T2 sequence: T1 sequence with R216E, V217W, T220V
The gist of the method: as §1

The target in another assay is PUM1 PUF domain R7-DFE (Homo sapiens, UniProt Q14671 828-1176, S1079D;N1080F). In short, it runs like this:
as §1

For another assay, the target named is T3, PUM1 PUF domain R6-NRK (Homo sapiens, UniProt Q14671 828-1176, Y1044R;Q1047K).
T3 sequence: T1 sequence with R216N, V217R, T220K
The gist of the method:
as §1

A further assay has as its target T4, PUM1 PUF domain R6-SFV (Homo sapiens, UniProt Q14671 828-1176, N1043S;Y1044F;Q1047V).
T4 sequence: T1 sequence with R216S, V217F, T220V
The gist of the method:
as §1

Another assay deals with PUM1 PUF domain R8-KRT (Homo sapiens, UniProt Q14671 828-1176, N1122K;Y1123R;Q1126T). In short, it runs like this: as §1
The next assay concerns the target PUM1 PUF domain R4-AGY (Homo sapiens, UniProt Q14671 828-1176, N971A;H972G;Q975Y). The gist of the method: as §1
The target of another assay is PUM1 PUF domain R3-RRK (Homo sapiens, UniProt Q14671 828-1176, C935R;Q939K). In short, it runs like this:
as §1

For the next assay, the target named is PUM1 PUF domain R3-LSQ (Homo sapiens, UniProt Q14671 828-1176, C935L;R936S). In short, it runs like this:
as §1

A further assay addresses PUM1 PUF domain R5-RSK (Homo sapiens, UniProt Q14671 828-1176, C1007R;R1008S;Q1011K). The gist of the method:
as §1

In another assay the target is PUM1 PUF domain R5-KPI (Homo sapiens, UniProt Q14671 828-1176, C1007K;R1008P;Q1011I). In short, it runs like this:
as §1

Another assay concerns the target PUM1 PUF domain R8-IRK (Homo sapiens, UniProt Q14671 828-1176, N1122I;Y1123R;Q1126K). The gist of the method:
as §1

In another assay the target is PUM1 PUF domain R8-HHK (Homo sapiens, UniProt Q14671 828-1176, N1122H;Y1123H;Q1126K). In short, it runs like this: as §1
The target of another assay is PUM1 PUF domain R5-QSC (Homo sapiens, UniProt Q14671 828-1176, C1007Q;R1008S;Q1011C). In short, it runs like this: as §1
In the next assay the target is PUM1 PUF domain R5-SGC (Homo sapiens, UniProt Q14671 828-1176, C1007S;R1008G;Q1011C). In short, it runs like this: as §1

The values below come from PMC8384837, “Expanding the binding specificity for RNA recognition by a PUF domain”.

Changes are numbered by the printed parent chain.

On to “GGCUAGAACUAGUGGAUCCCCCGGCGCCCGGCGGCUCGAGCCCGGGUAAGUUUAAAUAGUCUGCAUGCCGCCGGGCGCCAUGCCUGCAGGUCGACUCUAGAAAACAUG”, for which, in the assay with PUM1 PUF domain R7-GVV, the binding signal is 2.6 log2 enrichment (interaction score).

For the sequence “GGCUAGAACUAGUGGAUCCCCCGGCGCCCGGCGGCUCGAGCCCGGGUAAGUGUUAAUAGUCUGCAUGCCGCCGGGCGCCAUGCCUGCAGGUCGACUCUAGAAAACAUG”, in the assay with PUM1 PUF domain R5-PRR, the binding signal was 3.23 log2 enrichment (interaction score).

For the sequence “GGCUAGAACUAGUGGAUCCCCCGGCGCCCGGCGGCUCGAGCCCGGGUAAGUGCAAAUAGUCUGCAUGCCGCCGGGCGCCAUGCCUGCAGGUCGACUCUAGAAAACAUG”, the binding signal with PUM1 PUF domain R6-RVT is 4.2 log2 enrichment (interaction score).

For the sequence “GGCUAGAACUAGUGGAUCCCCCGGCGCCCGGCGGCUCGAGCCCGGGUAAGUGUAAAUCGUCUGCAUGCCGCCGGGCGCCAUGCCUGCAGGUCGACUCUAGAAAACAUG”, the binding signal with PUM1 PUF domain R1-KMV is 3.19 log2 enrichment (interaction score).

Turning to “GGCUAGAACUAGUGGAUCCCCCGGCGCCCGGCGGCUCGAGCCCGGGUAAGUGUAAAUAGUCUGCAUGCCGCCGGGCGCCAUGCCUGCAGGUCGACUCUAGAAAACAUG”, the binding signal with PUM1 PUF domain R8-KHA was 3.55 log2 enrichment (interaction score); in the assay with PUM1 PUF domain R8-HFA, 2.13 log2 enrichment (interaction score); with PUM1 PUF domain R5-PRR, 2.16 log2 enrichment (interaction score); with PUM1 PUF domain R6-EWV, 1.65 log2 enrichment (interaction score); with PUM1 PUF domain R7-DFE it was 2.67 log2 enrichment (interaction score); in the assay with PUM1 PUF domain R6-NRK it was 3.68 log2 enrichment (interaction score). Also, the binding signal is 3.58 log2 enrichment (interaction score) with PUM1 PUF domain R6-SFV, 1.36 log2 enrichment (interaction score) with PUM1 PUF domain R8-KRT and 3.24 log2 enrichment (interaction score) with PUM1 PUF domain R4-AGY.

For “GGCUAGAACUAGUGGAUCCCCCGGCGCCCGGCGGCUCGAGCCCGGGUAAGUGUAAUUAGUCUGCAUGCCGCCGGGCGCCAUGCCUGCAGGUCGACUCUAGAAAACAUG”, the binding signal in the assay with PUM1 PUF domain R3-RRK is 4.07 log2 enrichment (interaction score); with PUM1 PUF domain R3-LSQ, 4.75 log2 enrichment (interaction score).

With “GGCUAGAACUAGUGGAUCCCCCGGCGCCCGGCGGCUCGAGCCCGGGUAAGUGUCAAUAGUCUGCAUGCCGCCGGGCGCCAUGCCUGCAGGUCGACUCUAGAAAACAUG”, the results for the binding signal with PUM1 PUF domain R5-PRR, with PUM1 PUF domain R5-RSK and with PUM1 PUF domain R5-KPI were 0.75 log2 enrichment (interaction score), 3.23 log2 enrichment (interaction score) and 5.02 log2 enrichment (interaction score), respectively.

On to “GGCUAGAACUAGUGGAUCCCCCGGCGCCCGGCGGCUCGAGCCCGGGUAAGCGUAAAUAGUCUGCAUGCCGCCGGGCGCCAUGCCUGCAGGUCGACUCUAGAAAACAUG”, for which the binding signal in the assay with PUM1 PUF domain R8-HFA was 3.45 log2 enrichment (interaction score); with PUM1 PUF domain R8-IRK it was 2.54 log2 enrichment (interaction score); with PUM1 PUF domain R8-KRT, 2.71 log2 enrichment (interaction score); with PUM1 PUF domain R8-HHK it was 3.15 log2 enrichment (interaction score).

Consider “GGCUAGAACUAGUGGAUCCCCCGGCGCCCGGCGGCUCGAGCCCGGGUAAGUGAAAAUAGUCUGCAUGCCGCCGGGCGCCAUGCCUGCAGGUCGACUCUAGAAAACAUG”, for which the binding signal with PUM1 PUF domain R6-EWV is 3.43 log2 enrichment (interaction score).

As to “GGCUAGAACUAGUGGAUCCCCCGGCGCCCGGCGGCUCGAGCCCGGGUAAGUGUGAAUAGUCUGCAUGCCGCCGGGCGCCAUGCCUGCAGGUCGACUCUAGAAAACAUG”, the binding signal with PUM1 PUF domain R5-PRR is 2.13 log2 enrichment (interaction score); in the assay with PUM1 PUF domain R5-QSC, 3.71 log2 enrichment (interaction score); in the assay with PUM1 PUF domain R5-SGC, 2.36 log2 enrichment (interaction score).
